Among the data in ChEMBL document CHEMBL4513216, “Probing the Open Global Health Chemical Diversity Library for Multistage-Active Starting Points for Next-Generation Antimalarials” (ACS Infect Dis, 2020) are INHIBITION values, retold here.

Hit rate of the full screen: of about 69,000 compounds, about 8,600 (12%) showed an effect of 50% or more. The full list was thinned out, with strong results kept by preference.

This test deals with Plasmodium berghei. Put plainly: Screen against P. berghei liver stage (PbLuc), transformed with Luciferase, at 10uM. It counts as functional, HepG2. The following applies: tested at 10 uM.
As for `O=C(COc1ccccc1)N1C[C@@H](O)[C@H](N2CCCC2)C1`, the INHIBITION is 37%.

Regarding `N[C@@H]1CC[C@@H](Nc2nccc(CCC(F)(F)F)n2)C1`, the INHIBITION came to 7.4%.

On to `Cc1nc(CCNC(C)c2ccc3c(c2)OCCCO3)cs1` (centres undefined), for which the INHIBITION was 10%.

As to `Cc1cc(NCCSc2nccn2C)n2nc(C)c(C)c2n1`, the INHIBITION turned out to be 24.7%.

As to `c1ccc(-c2noc(CCNC3CCOC4(CCOCC4)C3)n2)nc1` (centres undefined), the INHIBITION turned out to be -37.8%.

Turning to `O=C1CN(C(=O)c2cc3ccc(Br)cc3[nH]2)CCN1`, the INHIBITION is -56.7%.

In the case of `CCCC(NC(=O)c1cc(C)ccc1O)c1nnn[nH]1` (centres undefined), the INHIBITION is listed as 34.6%.

As for `Cn1nnnc1SC1CCN(c2ccccc2Cl)C1=O` (centres undefined), the INHIBITION is on record as 23.9%.

In the case of `COc1cccc(N2CCN(C(=O)c3noc4c3CCCCC4)CC2)c1`, the INHIBITION is recorded as 10.1%.

With `O=C(CCCOCc1ccccc1)N1CCCC(c2ncc[nH]2)C1` (centres undefined), the INHIBITION amounted to 6.11%.

On to `CC(C)n1nc(Cn2cccc2)c2c1CN(Cc1ccoc1)C2`, for which the INHIBITION came to 54.1%.

Take `COCCC1CCCCN1C(=O)c1coc(COc2ccccc2F)n1` (centres undefined): the INHIBITION is recorded as 29.735%.

`Cc1cccc2[nH]c(COCC(=O)N3CCCn4cncc4C3)nc12`: the INHIBITION amounted to 22.7%.

In the case of `Cc1nc2cc(OCc3nc(C(=O)NC(CO)CO)co3)ccc2s1`, the INHIBITION is recorded as 29.4%.

As to `Cn1cnc(S(=O)(=O)N2CCSC3(CCCCC3)C2)c1`, the INHIBITION is -37.8%.

For `COCCN1CCN(c2ccc(CN(C)C)cn2)CC1`, the INHIBITION is listed as -14.3%.

Regarding `c1cc(-c2nnc([C@H]3CCN(C4CCCCC4)C3)o2)ccn1`, the INHIBITION stood at -5.77%.

For the compound `Cc1cc(O)ccc1-c1cc(-c2cnn(C)c2C2CC2)c(C#N)c(N)n1`, the INHIBITION is recorded as 87.9%.

For the compound `CN(C)C(=O)CN1CCC(c2cccc(Cc3ccc(F)cc3)n2)CC1`, the INHIBITION is recorded as 24.4%.

`Cn1cnnc1C1CCCN(C(=O)NCc2cc[nH]n2)C1` (centres undefined): the INHIBITION was 50.4%.

On to `Cc1ccc(C(=O)NCc2cc(F)ccc2N2CCCN(C)CC2)o1`, for which the INHIBITION is given as 42.1%.

With `CN(C)c1nc2c(c(=O)[nH]1)CCN(C(=O)c1ccc(=O)[nH]c1)C2`, the INHIBITION is listed as 4.1%.

With `CN(Cc1cccs1)C(=O)CN1C(=O)c2cc(Cl)c(Cl)cc2C1=O`, the INHIBITION is on record as 14.8%.

Regarding `CN1CCN(Cc2cnn(-c3ccc(F)cc3)c2)[C@H]2CS(=O)(=O)C[C@H]21`, the INHIBITION was determined as 69.8%.

For the compound `CN(C)c1ncc(CNC(=O)Nc2ccccc2F)n1C`, the INHIBITION is on record as 48.9%.

`CCS(=O)(=O)N1CC(=O)N(CCOc2ccccc2)CC(O)C1` (centres undefined): the INHIBITION stood at -10.3%.

Turning to `CC(C)(C)c1nccc(N2CCCCC2CCNS(C)(=O)=O)n1` (centres undefined), the INHIBITION was -1.79%.

As to `CNc1cccc(C2CCCN(C(=O)c3cccnc3)C2)n1` (centres undefined), the INHIBITION worked out at 35.2%.

For `Cc1noc(C)c1CN(C)C(=O)c1n[nH]c(N)c1-c1ccccc1`, the INHIBITION is -3.96%.

As to `CN1N=C(C(=O)N2CCCC(n3cccn3)C2)CCC1=O` (centres undefined), the INHIBITION was 11.9%.

`Cc1cc(C(=O)NC2CCN(CC(N)=O)CC2)nn1C(C)(C)C`: the INHIBITION is -1.54%.

For `COc1cccc(C2CCCN2CCCNS(C)(=O)=O)c1` (centres undefined), the INHIBITION was found to be 15.3%.

On to `Cc1cccc2c1ccn2CCC(=O)O`, for which the INHIBITION was determined as 17.6%.

`CN1CCN(Cc2cn3c(n2)CN(Cc2cccc(F)c2)CC3)CC1`: the INHIBITION amounted to 27.6%.

For `CC(C)C1CN(C(=O)c2ccccc2)CCS1` (centres undefined), the INHIBITION is reported as 61.3%.

On to `Clc1cc(CN2CCCN3CCCC3C2)c2ncccc2c1` (centres undefined), for which the INHIBITION amounted to 55%.

For the compound `Cc1ccc2nc(CN(C)Cc3n[nH]c4c3CCCCC4)[nH]c2c1C`, the INHIBITION is 69.6%.

As for `Cc1nnc(NC(=O)c2c3c(nn2C2CCS(=O)(=O)C2)CCC3)s1` (centres undefined), the INHIBITION is recorded as -90.8%.

Regarding `Cc1ccc(NC(=O)c2cccc(OCc3nnnn3C)c2)nc1`, the INHIBITION came out at -1.57%.

Turning to `COCCN(Cc1ccoc1)C(=O)c1ccccn1`, the INHIBITION is 11.8%.

Turning to `CC(NC(=O)CSCC(N)=O)c1ccccc1Oc1ccccc1` (centres undefined), the INHIBITION stood at 71.4%.

As to `COc1cc(C(=O)NC(CC(=O)O)c2cccs2)cc(OC)c1C` (centres undefined), the INHIBITION turned out to be 5.03%.

For the compound `O=c1[nH][nH]cc1-c1ccnc(NCCc2cccc(O)c2)n1`, the INHIBITION is given as 63.4%.

Turning to `Cc1ccc(CN2CCCC3(CCCC(=O)N3C)C2)s1` (centres undefined), the INHIBITION is 4.98%.

Regarding `COc1ccccc1C(C)NC(=O)N1CCC(n2cncn2)CC1` (centres undefined), the INHIBITION turned out to be 11.2%.

In the case of `CCS(=O)(=O)N1C[C@@H](c2cc(O)nc(C)n2)[C@H](c2ccccc2F)C1`, the INHIBITION was 3.69%.

On to `CC(C)CN1C(=O)C2(CCN(Cc3ccc(F)cc3)C2)c2ccccc21` (centres undefined), for which the INHIBITION came out at 38.2%.

As for `CC(=O)c1cc(C(=O)N2CCN(C)Cc3ccccc32)n(C)c1`, the INHIBITION worked out at -94.3%.

Take `CS(=O)(=O)c1ccc(-c2cnc(C3CCCN3)cn2)cc1` (centres undefined): the INHIBITION was 45.95%.

Take `O=C(NCC(=O)N1CCN(c2ccccc2)CC1)c1sccc1C1CC1`: the INHIBITION worked out at 92%.

As for `O=C(NCCCn1cccn1)N1CCCC1c1ccncc1` (centres undefined), the INHIBITION is 9.3%.

With `CCC(CC)n1ncc(C(=O)NS(=O)(=O)c2ccsc2)c1C`, the INHIBITION was determined as 38.4%.

`O=C(NC1CCCC1)c1cc(Sc2ncccn2)ccn1`: the INHIBITION is given as -48.4%.

As for `Cc1nc(NC2CCCC2)cc(C2CCN2c2ncccn2)n1` (centres undefined), the INHIBITION is given as 26.7%.
